Laboratory results taken from PubChem BioAssay AID1578 (Sanford-Burnham Center for Chemical Genomics, 2009).
Values joined by “and” are separate entries in the source; they are usually repeats but may differ in a detail not shown here. Equal entries are not always repeated. Out of some 290,000 compounds screened, about 3,000 (1%) were called active. No stated cut-off is given here; in the data, active means inhibition mostly above about 36% (no sharp cut-off); inactive means mostly below about 34%. What follows is part of a selection rich in actives, with near analogues and random picks from the rest.

Experiment: inhibition of NOD1-driven NF-kB reporter – cell-based, luminescence, uHTS, primary screen (AID 1578);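 further: HEK-293T reporter cells stimulated with the NOD1 agonist gamma-tri-DAP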
Conditions: NOD1-driven NF-kB luciferase reporter cells, at 4 µM, stronger effect = higher value

SMILES	inhibition
Cc1cc(C(F)(F)F)nn1CC(=O)NCc1ccco1	-18% (inactive)
Cc1ccc(NC(=O)CSc2nn(-c3ccc(Cl)cc3)c(=S)s2)cc1S(=O)(=O)N(C)C	53.2% (inactive)
CCOc1ccc(OCC)c(S(=O)(=O)NCc2cccnc2)c1	-17.5% (inactive)
CC(=O)c1ccccc1C(=O)NCc1cccnc1	-9.2% (inactive)
C/C(=N\NC(=O)C1CC1(c1ccccc1)c1ccccc1)c1cccc([N+](=O)[O-])c1 (stereo unspecified)	-12.5% (inactive)
CC(=O)n1cc(N(C(=O)CCl)c2ccc(Cl)cc2)c2ccccc21	14.2% (inactive)
Cc1ccsc1/C=C/c1ccc2ccccc2n1	27.3% (inactive)
CCC(CO)[n+]1c(C)cc(/C=C2\Sc3ccccc3N2Cc2ccccc2)cc1C (stereo unspecified)	75.9% (active)
O=C(COC(=O)CSCC(=O)N1CCCCC1)Nc1ccc(Cl)cc1	0% (inactive)
COCCN1Cc2cccc(C(=O)Nc3cccc(-c4nc5ccccc5[nH]4)c3)c2C1=O	-5.5% (inactive)
CCCc1nn2c(N)c(/C=C3\C=Nc4ccccc43)c(=O)nc2s1	-56% (inactive) and -14.1% (inactive)
COc1cccc2sc3ccc(C#Cc4ccc(N)cc4)cc3c(=O)c12	-70% (inactive)
COc1ccc2ccccc2c1CNCc1ccc(C)cc1	-32.1% (inactive)
O=C(NCc1cccnc1)/C(=C\c1ccc(-c2ccc(Br)cc2)o1)S(=O)(=O)c1ccccc1	106% (active)
CCN(CC)S(=O)(=O)c1ccc(C(=O)Nc2cccc(C)c2)cc1	-4.2% (inactive)
O=C(NCCCNC(=O)C(F)(F)C(F)F)C(F)(F)C(F)F	-3.6% (inactive)
Cc1ccc2nc(/C(C#N)=C\c3ccc([N+](=O)[O-])o3)[nH]c2c1	0.5% (inactive)
CN(CCC#N)c1ccc(/C=C(\C#N)c2ccccn2)cc1	30.9% (inactive)
Fc1ccccc1Cn1cnc(NC(=S)NCCc2ccccc2)n1	47.4% (active)
CC1CC(=O)N(CC(=O)NCc2ccccc2)c2ccccc2S1(=O)=O (stereo unspecified)	-32.8% (inactive)
O=C(c1cccs1)c1no[n+]([O-])c1C(=O)c1cccs1	98.1% (active)
Cc1cc2ccccn2c1C(=O)c1ccc(C#N)cc1	2% (inactive)
Cc1nc(N/N=C/c2ccccn2)sc1C	91% (active)
O=C(NC1CCCCC1)N1CCCC(CNS(=O)(=O)Cc2ccccc2)C1 (stereo unspecified)	-23.7% (inactive)

SMILES	inhibition
O=C(Cc1n[nH]c(=O)c2ccccc12)Nc1cccc(S(=O)(=O)N2CCCC2)c1	0.5% (inactive)
Oc1ccc(-c2cn3ccccc3n2)cc1O	1.7% (inactive)
O=C(OCc1nc2ccccc2s1)c1ccc([N+](=O)[O-])o1	-43.7% (inactive)
Cc1ccc(S(=O)(=O)/N=C(\CN2CCOCC2)N2CCOCC2)cc1	0.6% (inactive)
Cc1[nH]n(-c2ccccc2)c(=O)c1/C=N/N1CCOCC1	6.6% (inactive)
COC(=O)C1Cc2ccccc2CN1C(=O)CCl (stereo unspecified)	39.2% (inactive)
CCN(C(=O)Cn1c(=O)oc2ccccc21)c1cccc(C)c1	2.1% (inactive)
COc1ccc(Cl)cc1NC(=O)CN1C(=O)CSC1=O	-3.2% (inactive)
CCOC(=O)c1c(C)oc2c1c(C=NC1CCS(=O)(=O)C1)c(O)c1ccccc12 (stereo unspecified)	75.8% (active)
O=C(C[N+]1(CC#Cc2ccccc2)CCOCC1)c1ccccc1	-26.9% (inactive)
O=C(O)c1ccc(-c2ccc(Cl)cc2Cl)o1	-54% (inactive)
CCSC1=N/C(=C\c2ccccc2)C(=O)N1c1ccc(OC)cc1	30.2% (inactive)
COc1cccc(CNC(=O)COc2ccc(C(=O)c3ccccc3)cc2)c1	4% (inactive)
CCN(CC)S(=O)(=O)c1cc([N+](=O)[O-])ccc1NNC(=O)Nc1ccc(Cl)c(Cl)c1	83.8% (active)
CC(C)Cn1c(SCC(=O)N2CCCc3ccccc32)nc2ccccc2c1=O	-2.1% (inactive)
COc1ccc(N2CCN(Cc3cc4c(cc3Br)OCCO4)CC2)cc1	-11.3% (inactive)
COc1cc(-c2c(-c3cccc(C)c3)oc3ccccc23)cc(OC)c1OC	4.2% (inactive)
COc1ccccc1NC(=O)CS(=O)(=O)c1cn(CC(=O)N(C(C)C)C(C)C)c2ccccc12	-1.2% (inactive)
O=C(O)c1cccc(C(=O)c2cccc(C(=O)O)c2)c1	-26.4% (inactive)
CCCCOc1ccc(-c2[nH]ncc2C=O)cc1	-46% (inactive)
Cc1nc(-c2ccc(NC(=O)c3ccco3)cc2)cs1	54.6% (active)
COc1ccc(Nc2ncnc3ccc([N+](=O)[O-])cc23)c(OC)c1	7% (inactive)
CCCc1sc(N/N=C/c2ccccn2)nc1-c1ccc(Br)cc1	-37.7% (inactive)
COc1cccc(/C=C/c2n[nH]c(=O)c(C#N)c2C)c1	-7.2% (inactive)

SMILES	inhibition
CCOC(=O)NC1(C(F)(F)F)C(=O)N(Cc2ccccc2)C2=C1C(=O)CC(C)(C)C2 (stereo unspecified)	0.2% (inactive)
Cc1ccc(-c2cc3nc(-c4ccc(Br)cc4)cc(N)n3n2)cc1	-9.8% (inactive)
Cc1ccc(S(=O)(=O)Oc2ccc(/C=C(/NC(=O)c3ccccc3)C(=O)NCCCC(=O)O)cc2)cc1	-18.3% (inactive)
CCCCCN1C2=NCCN2c2ccccc21	-41.3% (inactive)
O=C(Nc1cccc(F)c1)N1CCC(n2c(=O)[nH]c3ccccc32)CC1	-2.7% (inactive)
N#C/C(=C(/O)c1ccc2c(c1)OCO2)c1nc2cc(C(F)(F)F)ccc2s1	86.4% (active)
COc1cc(C2c3[nH]c4ccccc4c3C[C@@H]3C(=O)N(Cc4ccco4)CC(=O)N23)cc(OC)c1OC (stereo partly specified)	-4.3% (inactive)
COC(=O)CN(c1ccc(OC)c(OC)c1)S(C)(=O)=O	-16% (inactive)
Cc1ccsc1C1C(C#N)=C(N)OC2=C1C(=O)CCC2 (stereo unspecified)	-6.1% (inactive)
N=c1ccn(Cc2ccc(Cl)c(Cl)c2)cc1	79.2% (active)
COc1ccc(-c2oc(NC(=O)c3ccc(C)cc3)c(C#N)c2-c2ccc(OC)cc2)cc1	-18.9% (inactive)
COc1ccc(N2CCN(S(=O)(=O)c3ccc4c(c3)NC(=O)C(C)C(=O)N4)CC2)cc1 (stereo unspecified)	-0.5% (inactive)
CSC1=N/C(=C\c2ccccc2Cl)C(=O)N1N(C)C	0.8% (inactive)
O=C(NC(=S)Nc1ccc2[nH]c(=O)[nH]c2c1)c1ccccc1Cl	-31.2% (inactive)
CC(CC(=O)Nc1ccc(S(=O)(=O)Nc2ncccn2)cc1)c1ccccc1 (stereo unspecified)	-22.5% (inactive)
Cc1nc(NC(=O)/C=C/c2ccccc2)n[nH]1	51.1% (inactive)
COC(=O)c1c(NC(=O)CN2C(=O)NC3(CCC(C(C)(C)C)CC3)C2=O)sc2c1CCCCC2 (stereo unspecified)	-10.4% (inactive)
COc1cccc2cc(C(=O)NC(C)C3CCCO3)c(=O)oc12 (stereo unspecified)	-27.3% (inactive)
CC(=O)N1CCc2cc(S(=O)(=O)NCC(=O)NCc3ccc(F)cc3)ccc21	-8% (inactive)
Cc1ccc(C)c(NC(=O)COC(=O)c2cccc3c2C(=O)c2ccccc2C3=O)c1	16.2% (inactive)
CCC(C)(C)NC(=O)CN(C(=O)CNS(=O)(=O)c1ccc(F)cc1)c1ccc2c(c1)OCCO2	-13% (inactive)
O=C(COc1ccccc1)Nc1ccc2[nH]ncc2c1	-11.3% (inactive)
O=C(NCc1cccnc1)c1ccc(-c2ccc(Cl)cc2)o1	-19.4% (inactive)
O=C(CSc1nnc(NC(=O)C2CC2)s1)NCc1ccc(F)cc1	-10% (inactive)

SMILES	inhibition
O=C(CNS(=O)(=O)c1ccccc1)NCC(=O)OCc1ccc(Cl)cc1	-12.2% (inactive)
COc1cccc(OCC(=O)Nc2ccncc2)c1	-11.4% (inactive)
COc1ccc(C2C(C(=O)c3sc(C)nc3C)=C(O)C(=O)N2CCN(C)C)cc1 (stereo unspecified)	-18.4% (inactive)
CCn1c(=O)c(C(=O)Nc2ccsc2C(=O)OC)c(O)c2ccccc21	-28.8% (inactive)
CC(=O)Nc1ccc(-c2csc(-c3cccnc3)n2)cc1	-31.8% (inactive)
Cc1cc2c3c(c1)C(C)(c1ccccc1)CC(C)(C)N3C(=O)C21C(C#N)=C(N)OC2=C1C(=O)CC(C)(C)C2 (stereo unspecified)	77.1% (active)
CC(=O)Nc1ccc(NC(=O)/C=C/c2cccc(C(F)(F)F)c2)cc1	-14.7% (inactive)
CN(Cc1cccs1)c1ncnc2sccc12	46.8% (active)
CC(=O)Nc1ccc(OCc2nnc(-c3ccc(Cl)cc3)o2)cc1	-27.9% (inactive)
CC(=O)c1ccc(NCC2COc3ccccc3O2)c([N+](=O)[O-])c1 (stereo unspecified)	-11.7% (inactive)
Cn1ccs/c1=N\C(=O)Nc1cccc(Cl)c1	110% (active)
O=C(Nc1nonc1NC(=O)c1cccs1)c1cccs1	58.9% (active)
CCN(CC)S(=O)(=O)c1ccc(S(=O)(=O)Nc2ccc(C(=O)N3CCCC3)cc2)cc1	-2.4% (inactive)
O=C(NCc1cccc(C(F)(F)F)c1)C1CC(c2cccc(F)c2)=NO1 (stereo unspecified)	-5% (inactive)
COc1ccc(-c2coc3c(C)c4oc(=O)c(CCC(=O)O)c(C)c4cc23)cc1	10.4% (inactive)
CCC(C)(C)NC(=O)C(c1ccc(OC)cc1)N(Cc1ccc(OC)cc1)C(=O)CCC(=O)Nc1cc(C)on1 (stereo unspecified)	-11.8% (inactive)
O=C(Nc1ccccn1)c1ccc2ccccc2c1O	-61.1% (inactive)
COC(=O)c1cccc(NC(=O)Cc2ccc(OC)cc2)c1C	-11.4% (inactive)
CCOC(=O)c1c(C)[nH]c(C(=O)C(C)Cl)c1C (stereo unspecified)	58.6% (active)
CCOC(=O)c1ccccc1NC(=O)c1c(F)c(F)c(F)c(F)c1F	-18.5% (inactive)
CCNC(=S)N(Cc1cc2cc(C)c(C)cc2[nH]c1=O)C1CCCC1	-35% (inactive)
CCc1nn2c(N)c(/C=C3\C=Nc4ccccc43)c(=O)nc2s1	-37.5% (inactive) and 2.9% (inactive)
CC1=CC(C)(C)N(C(=O)CN2C(=O)c3ccccc3C2=O)c2ccc(C)cc21	33.2% (active)
CCCOc1ccc(/C=C/C(=O)Nc2ccc([N+](=O)[O-])cc2)cc1	76.6% (active)
